Data from PubChem BioAssay (NCI).
The panel holds about 83,000 compounds, 20% with a hit somewhere; the sample as a whole holds those more often.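 The endpoint reported here, percent growth, reads 100 for growth as untreated, 0 for no net growth and -100 for all cells dead.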 Unmarked numbers belong to inactive results. Activity calls are given as the source filed them. Rule for the calls: active = growth percent below 10; inactive = the rest.

Assays:
Assay in all cases: NCI-60 one-dose screen, 48 h (100 = growth as untreated, 0 = no growth, -100 = all killed)
Settings in all cases: 10 µM
[1] = tested on: NCI-H23 lung
[2] = tested on: NCI-H226 lung
[3] = tested on: NCI-H322M lung
[4] = tested on: HOP-62 NSCLC
[5] = tested on: NCI-H460 lung
[6] = tested on: HOP-92 NSCLC
[7] = tested on: NCI-H522 lung
[8] = tested on: A549/ATCC NSCLC
[9] = tested on: 786-0 renal
[10] = tested on: COLO 205 colon
[11] = tested on: DU-145 prostate
[12] = tested on: K-562 leukemia
[13] = tested on: MALME-3M melanoma
[14] = tested on: RXF 393 renal
[15] = tested on: SF-268 CNS
[16] = tested on: SF-295 CNS
[17] = tested on: SF-539 CNS
[18] = tested on: UACC-257 melanoma
[19] = tested on: M14 melanoma
[20] = tested on: MDA-MB-231 breast

SMILES | growth [1] | growth [2] | growth [3] | growth [4] | growth [5] | growth [6] | growth [7] | growth [8] | growth [9] | growth [10] | growth [11] | growth [12] | growth [13] | growth [14] | growth [15] | growth [16] | growth [17] | growth [18] | growth [19] | growth [20]
COc1ccc2nc(Cl)c(-c3cc(-c4ccccc4)nc(N)n3)cc2c1 | 37.7% | 27.1% | 60.7% | 40.8% | 3.53% (active) | 48.5% | 46.8% | 72.7% | 4.34% (active) | 53.7% | 33.3% | 0.267% (active) | 61% | -19.8% (active) | 58.8% | 30.4% | -45.6% (active) | 71.6% | 44.1% | 
Cc1ccc(C(C)C)cc1NC(=O)c1ccccc1O | 11.8% | 26.6% | 55% | 54.4% | 30.8% | -4.4% (active) | 20.6% | 47.8% | 58.8% | 100% | 63.3% |  | 9.96% (active) | 57.3% | 55.2% | 61.8% | 49.5% | 29% | 43.2% | 65.1%
CCC(C)S(=O)(=O)c1oc(-c2ccc(C)cc2)nc1S(=O)(=O)c1ccccc1 (centres undefined) | -86.8% (active) | -10.3% (active) | 65.1% | 28.7% | -13.9% (active) | -74.6% (active) | -98.7% (active) | 35.9% | -48.8% (active) | -85.5% (active) | -89.6% (active) |  | -96.4% (active) | -98% (active) | -49.1% (active) | 46.9% | -100% (active) | -89.5% (active) | -42% (active) | -88.1% (active)
O=C1Nc2cc(Cl)ccc2/C1=C/c1cccc(OCc2ccccc2)c1 | 11.9% | 21.9% | 29.5% | 0.755% (active) | 3.73% (active) | -6.89% (active) | -63% (active) | 5.95% (active) | -12% (active) | -22.8% (active) | 3.5% (active) | 5.55% (active) | 7.06% (active) | -3.3% (active) | -11.4% (active) | 1.81% (active) | -56.8% (active) | 1.39% (active) | -18.1% (active) | 
O=C(Nc1ccc(OCC(=O)c2ccccc2)cc1)Nc1ccc(Cl)c(C(F)(F)F)c1 | 25.4% | 8.87% (active) | 28% | 27.9% | 18.4% | -14.5% (active) | -31.7% (active) | 25.4% | 21% | -3.64% (active) | 49.2% |  | 10.4% | -36.7% (active) | 18.9% | 13.2% | 12.1% | 7.84% (active) | 17.5% | 16.8%
COc1ccc2nc(Cl)c(-c3cc(-c4ccccc4)nc(=O)[nH]3)cc2c1 | 57.9% | 60.8% | 78.1% | 69.9% | 18% | 55.2% | 66.9% | 77.4% | 57.8% | 92.9% | 26.1% | 4.96% (active) | 83.3% | 58.5% | 60.2% | 64.4% | 11.3% | 105% | 81.9% | 
Cc1ccc(/C=C(\C#N)n2nnc3c(F)cccc32)cc1 | 14.7% | 16.8% | 10.1% | 17.8% | 3.45% (active) | -4.81% (active) | 1.65% (active) | -3% (active) | 38.5% | -70.6% (active) | 13.9% |  | 34.7% | -4.78% (active) | 24.3% | 16% | -27.9% (active) | 38.6% | 36.6% | -18.1% (active)
C=CC(=O)Nc1nc(-c2cccc(NS(=O)(=O)c3cccc4c(N(C)C)cccc34)c2)cs1 | -3.14% (active) | 6.89% (active) | 56.2% | 31.2% | -32.8% (active) | -49.2% (active) | -76.9% (active) | 19.3% | -82.5% (active) | -56.3% (active) | 3.39% (active) |  | -76.1% (active) | -98.7% (active) | 0.14% (active) | 37.8% | -100% (active) | -29.3% (active) | -78.7% (active) | -63.8% (active)
CN1CCN(c2ccc(Nc3nc(N4CCN(S(=O)(=O)c5ccc(Cl)cc5)CC4)c4sccc4n3)cc2)CC1 | 46.6% | -22.2% (active) | 74.5% | 71.4% | -70.6% (active) | 69.1% | -82.7% (active) | 22% | -62.9% (active) | -77.9% (active) | -60.8% (active) |  | -97.6% (active) | -95.7% (active) | 52.9% | -78% (active) | -100% (active) | -87.1% (active) | -60.6% (active) | -86.3% (active)
O=C(COc1ccc(NC(=O)Nc2ccc(Cl)cc2)cc1)N=Nc1c(O)[nH]c2ccc([N+](=O)[O-])cc12 | 21.4% | 22.4% | 53.3% | 35.7% | 17.5% | -36.2% (active) | 8.06% (active) | 105% | 53.6% | 23% | 60.3% |  | 12.1% | 73.1% | 19.5% | 87.3% | 16.5% | 74.9% | 21.2% | -44.7% (active)
COc1ccc(C(C)=C(c2ccc(OCCCN(C)C)cc2)c2ccc(OCCCN(C)C)cc2)cc1 | -95.6% (active) | -82.2% (active) | -97.1% (active) | -92.2% (active) | -44.2% (active) | -74.5% (active) | -92.7% (active) | -92.5% (active) | -82.6% (active) | -90.2% (active) | -96.4% (active) |  | -97% (active) | -94.6% (active) | -73.7% (active) | -85.2% (active) | -99.5% (active) | -96.1% (active) | -79.8% (active) | -97.4% (active)
CC(C)(C)c1ccc(NCc2cn(-c3ccc(C(=O)O)cc3)nc2-c2ccc(C#N)cc2)cc1 | 8.82% (active) | 31.6% | 41% | 36.2% | 11.6% | -3.79% (active) | 57.1% | 24.3% | 22.8% | 34.8% | 36.1% | 14.8% | 42.9% |  | 33.9% | 19.2% | 14.3% | 45.5% | 30.1% | 41.9%
S=c1nc(-c2ccccc2)cc(-c2cc3ccccc3nc2Cl)[nH]1 | 78.5% | 76.8% | 98.5% | 72.7% | 90.4% | 75.9% | 57.8% | 86.1% | 90.5% | 96.3% | 90.5% | 14.2% | 66.4% | 91.2% | 70.5% | 55.8% | 72.3% | 81.6% | 36.7% | 
COc1ccc(C=CC(=O)c2ccc(-n3c(C)nc4c(cnn4-c4ccccc4)c3=O)cc2)cc1 | 72.4% | 70.6% | 107% | 80.5% | 97.8% | 97.3% | 57.4% | 90.8% | 84.6% | 116% | 83.2% | 12.4% | 60.6% | 84.4% | 92.4% | 65.6% | 77.6% | 74.6% | 53.1% | 
Cc1ccc(C(=O)Nc2ccc(-n3c(C)nc4c(cnn4-c4ccccc4)c3=O)cc2)cc1 | 53.6% | 54.8% | 87.3% | 78.8% | 75.4% | 93.3% | 71.2% | 65.8% | 86.1% | 77.4% | 84.9% | 31.2% | 67.7% | 87.9% | 96.3% | 50.6% | 81.4% | 42% | 73.2% | 
Clc1ccc2c(N/N=C/c3c[nH]c4ccc(Br)cc34)ccnc2c1 | -85.4% (active) | -64.4% (active) | -96.9% (active) | -59.1% (active) | 9.83% (active) | -69.1% (active) | -66.9% (active) | 1.71% (active) | -54.7% (active) | -44% (active) | -79.3% (active) | -25.5% (active) | -83% (active) |  | -35.7% (active) | -99.4% (active) | -87.6% (active) | -83.8% (active) | -46.3% (active) | -90.4% (active)
